From PubChem BioAssay (Tox21)
Inconclusive results are not listed. Values without a mark were called inactive. The source made the active and inactive calls. Calls follow the shape of the dose curve; as a rule, active = well fitted curve in the direction sought with a large enough effect in the repeat runs; inconclusive = weak or mixed curves; inactive = no such curve, though single readings can be large; an effect the other way counts as inactive or inconclusive.

Molecular target: Cytochrome P450 1A2 (Homo sapiens) (UniProt P05177)
Experiment: Cytochrome P450 Family 1 Subfamily A Member 2 (CYP1A2) small molecule antagonists: luciferase reporter qHTS assay (AID 1671199)
Conditions: P450-Glo CYP1A2 enzyme, luciferin luminescence, 1 h; series mostly up to 115 µM; activity change, negative = inhibition: at the top concentration
In short: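 Room-temperature CYP1A2 reaction with proluciferin substrate: compounds added from DMSO, 10 min preincubation, NADPH regeneration for 1 h. Luciferin detection reagent then added; luminescence recorded as RLU.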
% is scaled to controls: 0 for no effect and ±100 for the full control effect; potency is read from the fitted curve at half-maximal effect.
Also: nearly all actives have a fitted effect of over 50% in size.

Sequence of Cytochrome P450 1A2 (Homo sapiens) (P05177 whole entry, looked up): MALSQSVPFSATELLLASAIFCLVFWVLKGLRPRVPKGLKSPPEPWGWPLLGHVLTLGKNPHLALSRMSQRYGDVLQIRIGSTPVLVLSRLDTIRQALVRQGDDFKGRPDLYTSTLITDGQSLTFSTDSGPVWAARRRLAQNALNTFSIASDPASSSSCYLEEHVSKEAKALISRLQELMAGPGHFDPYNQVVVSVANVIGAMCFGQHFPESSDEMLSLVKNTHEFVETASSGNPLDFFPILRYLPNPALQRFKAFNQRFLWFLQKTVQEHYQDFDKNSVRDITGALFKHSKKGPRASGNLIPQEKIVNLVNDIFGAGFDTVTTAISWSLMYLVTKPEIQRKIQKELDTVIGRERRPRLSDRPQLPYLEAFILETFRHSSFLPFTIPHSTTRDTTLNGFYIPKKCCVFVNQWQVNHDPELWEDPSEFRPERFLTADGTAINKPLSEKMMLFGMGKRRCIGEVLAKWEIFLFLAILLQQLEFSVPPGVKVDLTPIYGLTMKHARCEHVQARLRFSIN

| Structure (SMILES) | activity change, negative = inhibition | Potency |
| --- | --- | --- |
| COc1ccc(CCN(C)CCCN2CCc3cc(OC)c(OC)cc3CC2=O)cc1OC | -10% [at 53 µM] | – |
| Oc1ccc2c(c1)Cc1ccccc1-2 | – | 3.56 µM (active) |
| CCOC(=O)N1CCC(Nc2ccc(Cl)cc2N)CC1 | -4.1% [at 53 µM] | – |
| CCN(CC)CCNC(=O)c1cc(Cl)c(N)cc1OC | -11.1% [at 53 µM] | – |
| CNC1CCCN(c2c(F)cc3c(=O)c(C(=O)O)cn(C4CC4)c3c2OC)C1 (configuration not stated) | -10.3% [at 53 µM] | – |
| O=C(Oc1ccccc1)c1ccc2ccccc2c1O | – | 5.64 µM (active) |
| CCCCCCCC(=O)Oc1c(Br)cc(C#N)cc1Br | – | 12.6 µM (active) |
| CNS(=O)(=O)c1cc(C(=O)N2CCC(CCN3C4CCC3CC(n3c(C)nc5ccccc53)C4)(c3cccc(F)c3)CC2)c(Cl)cc1F (configuration not stated) | -14.2% | – |
| O=P(O)(O)Oc1ccccc1 | -14.6% | – |

Molecular target: Voltage-gated inwardly rectifying potassium channel KCNH2 (Homo sapiens) (UniProt Q12809)
Experiment: Human Ether-a-go-go-Related Gene (hERG) channel small molecule antagonists: fluorescence cell-based qHTS assay (AID 1671200);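 as to activity change, negative = inhibition: hERG-expressing U2OS cells given a thallium stimulus after FluxOR II dye loading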
Conditions: hERG-U2OS cells, FluxOR thallium flux fluorescence; series mostly up to 76.8 µM; activity change, negative = inhibition: at the top concentration
In short: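 U2OS cells expressing the channel were plated at 1000 cells/well, incubated overnight at 37 C, then loaded with FluxOR II thallium-sensitive dye for 1 h at room temperature in the dark, with a further 10 min at room temperature before stimulation.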

Sequence of Voltage-gated inwardly rectifying potassium channel KCNH2 (Homo sapiens) (Q12809 whole entry, looked up): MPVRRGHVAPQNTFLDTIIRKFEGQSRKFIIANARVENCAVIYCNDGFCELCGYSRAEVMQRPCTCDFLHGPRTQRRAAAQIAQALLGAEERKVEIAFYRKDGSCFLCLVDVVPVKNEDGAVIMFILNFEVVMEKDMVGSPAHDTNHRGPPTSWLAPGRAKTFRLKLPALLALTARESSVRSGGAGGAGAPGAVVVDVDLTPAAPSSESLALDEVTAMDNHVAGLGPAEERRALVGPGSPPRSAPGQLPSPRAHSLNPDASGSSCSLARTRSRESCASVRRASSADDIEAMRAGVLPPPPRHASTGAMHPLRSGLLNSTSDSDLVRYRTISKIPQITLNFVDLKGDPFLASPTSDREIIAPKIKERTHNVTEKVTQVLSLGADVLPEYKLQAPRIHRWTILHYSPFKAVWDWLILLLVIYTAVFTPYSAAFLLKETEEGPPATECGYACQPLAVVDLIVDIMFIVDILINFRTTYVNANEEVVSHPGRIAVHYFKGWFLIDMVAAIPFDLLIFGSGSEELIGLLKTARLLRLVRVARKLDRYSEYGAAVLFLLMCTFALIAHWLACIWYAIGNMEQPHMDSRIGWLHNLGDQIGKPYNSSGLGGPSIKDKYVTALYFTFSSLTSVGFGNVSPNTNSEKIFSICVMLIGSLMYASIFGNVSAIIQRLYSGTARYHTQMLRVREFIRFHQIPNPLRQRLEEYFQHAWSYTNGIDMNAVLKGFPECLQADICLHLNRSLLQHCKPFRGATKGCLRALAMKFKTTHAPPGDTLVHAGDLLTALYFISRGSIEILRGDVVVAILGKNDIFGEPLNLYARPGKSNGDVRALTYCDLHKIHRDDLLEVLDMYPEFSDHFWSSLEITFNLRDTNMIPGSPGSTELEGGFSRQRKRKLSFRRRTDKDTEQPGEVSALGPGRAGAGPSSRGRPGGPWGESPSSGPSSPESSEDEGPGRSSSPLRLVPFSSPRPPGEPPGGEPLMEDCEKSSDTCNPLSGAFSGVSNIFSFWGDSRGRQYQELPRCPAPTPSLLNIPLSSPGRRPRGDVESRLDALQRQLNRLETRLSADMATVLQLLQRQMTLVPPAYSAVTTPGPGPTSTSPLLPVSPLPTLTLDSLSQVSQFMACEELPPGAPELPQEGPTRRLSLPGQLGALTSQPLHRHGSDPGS

| Structure (SMILES) | activity change, negative = inhibition | Potency |
| --- | --- | --- |
| CC/C=C\C/C=C\C/C=C\CCCCCCCC(=O)OCC | -7.28% | – |
| CC1CCCO1 (configuration not stated) | 6.04% | – |
| CCC1CCC(CCC(=O)O)C1 (configuration not stated) | 1.42% | – |
| Cc1cn([C@H]2C[C@H](F)[C@@H](CO)O2)c(=O)[nH]c1=O | 4.07% [at 35.3 µM] | – |
| Cc1ccccc1S(N)(=O)=O | 1.9% | – |
| CCSC(=O)N(CC)CC | 13.1% | – |
| C=C(C)c1ccccc1 | 3.21% | – |
| Oc1ccc2c(c1)Cc1ccccc1-2 | 1.74% | – |
| CC1CCc2nccnc21 (configuration not stated) | -0.413% | – |
| CCCCCCCC/C=C/C(=O)O | -0.159% [at 35.3 µM] | – |
| CCOC(=O)N1CCC(Nc2ccc(Cl)cc2N)CC1 | -0.859% [at 35.3 µM] | – |
| CC(=O)Oc1cccc(O)c1 | -1.01% [at 35.3 µM] | – |
| COC(=O)C1=C(C)NC(C)=C(C(=O)OC(C)(C)CN(C)CCC(c2ccccc2)c2ccccc2)C1c1cccc([N+](=O)[O-])c1 (configuration not stated) | – | 2.39 µM (active) |
